# Bioassay records: PubChem, several laboratories
# Rows were chosen to be rich in hits. Some 32% of all compounds tested hit in one or more screens of this group.
# CYP2C9 inh: human CYP2C9 inhibition | AID 777 | hit rate 20% among 96,000 | CYP2C9 Supersomes, luciferin-H conversion, luminescence | P11712 | inhibition, % at 5 µM;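 active = blocking of liver enzyme CYP2C9 beyond about 50% at 5 µM, limit read from the data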
# PostGolgi yeast: growth inhibition of a yeast mutant, post-Golgi transport screen; inhibition, % at 10 µM; hit rate 0.9% among 98,000; post-Golgi transport phenotypic cell assay; AID 739;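 note: yeast cells grown in 1536-well plates; yeast grown about 18 h at 30C before absorbance read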
# CYP2C19 activ: activators of human cytochrome P450 2C19; P33261; recombinant CYP2C19, luciferin-H EGE luminescence; stronger effect = higher value; 0 = fully inhibited enzyme, 1 = untreated enzyme; 96,000 tested, under 10 active; AID 1025; activation factor at 5 µM;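 active = activation factor of at least 2 at 5 µM in the primary screen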;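 note: 0 = wells with 2.5 mM tranylcypromine and 1 = vehicle-only wells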
# Target sequence (P33261 whole entry, looked up): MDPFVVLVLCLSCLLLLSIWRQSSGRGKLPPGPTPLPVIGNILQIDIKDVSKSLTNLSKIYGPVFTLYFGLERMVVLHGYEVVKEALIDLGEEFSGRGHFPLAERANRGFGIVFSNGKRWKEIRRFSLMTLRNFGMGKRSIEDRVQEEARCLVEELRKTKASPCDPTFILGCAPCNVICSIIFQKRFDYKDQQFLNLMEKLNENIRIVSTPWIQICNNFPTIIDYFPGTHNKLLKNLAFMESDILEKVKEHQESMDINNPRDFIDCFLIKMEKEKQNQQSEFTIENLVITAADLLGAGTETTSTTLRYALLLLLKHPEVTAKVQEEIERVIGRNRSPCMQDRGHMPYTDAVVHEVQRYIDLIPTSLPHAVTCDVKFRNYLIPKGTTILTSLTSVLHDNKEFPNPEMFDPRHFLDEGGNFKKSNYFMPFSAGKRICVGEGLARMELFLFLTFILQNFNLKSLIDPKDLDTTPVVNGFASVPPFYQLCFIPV
# CYP2C9 activ: increases human cytochrome P450 2C9 activity; activation factor at 5 µM; P11712; hit rate 1.4% among 96,000; recombinant CYP2C9, luciferin-H conversion, luminescence; stronger effect = higher value; factor 1 = untreated enzyme, 0 = blocked;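 active = activation factor of 2 or more for CYP2C9 at a 5 µM dose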;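 note: 0 = sulfaphenazole-blocked wells and 1 = vehicle-only wells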
# PostGolgi ctrl: yeast control strain growth, post-Golgi counter-screen; inhibition, % at 10 µM; efflux-deficient yeast background strain, growth absorbance A615, 16 h; hit rate 5% among 98,000
# CYP2C19 inh: inhibitors of human CYP2C19 | CYP2C19 Supersomes, luciferin-H EGE luminescence, 30 min | hit rate 21% among 96,000 | P33261 | inhibition, % at 5 µM;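 active = CYP2C19 inhibition above a set limit at 5 µM in the primary screen, cut at about 50% in these data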;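 note: plate controls were negative control wells for no effect and 2.5 mM tranylcypromine positive control for full effect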
# * marks the source's active call; other numbers are inactive results; . = no result shown. Cut-off read from the data, not from the text of the source, unless noted: active = inhibition above about 30%; inactive = the rest.
SMILES,CYP2C9 inh,PostGolgi yeast,CYP2C19 activ,CYP2C9 activ,PostGolgi ctrl,CYP2C19 inh
Cc1ccccc1C(=O)c1c[nH]c(C(=O)NCc2cccs2)c1,-2,5,1.1,1,0,-7
Cc1ccc(C)c(C2=CSC3=NCCN23)c1,30,-6,0.5,0.7,-3,52*
COC(=O)CN1C(=O)S/C(=C/c2cc(C)n(C)c2C)C1=O,51*,-1,0.8,0.5,7,23
COc1cc(-c2nc3n(n2)C(c2cccc(OC)c2OC)C2=C(CCCC2=O)N3)cc(OC)c1OC (stereo not drawn),6,9,0.8,0.9,-9,19
Cc1nc(SCC(=O)N(C)Cc2ccco2)c2c(C)c(C)sc2n1,88*,3,0.3,0.1,24,68*
Cc1occc1C(=O)Nc1ccc2c(c1)OCO2,4,0,0.5,1,25,54*
CNc1nc(C)nc(-c2ccccc2O)n1,-112,-4,0.8,2.1*,2,16
O=c1c2ccccc2nc(CSc2nnnn2-c2ccccc2)n1-c1cccc(C(F)(F)F)c1,-1,4,0.6,1,0,41
Cc1ccccc1NC(=O)CSc1nc(COc2ccccc2)nc2ccccc12,95*,15,0.2,0.1,4,76*
CC(Sc1ccc(Cl)cc1)C(=O)NCc1ccc2c(c1)OCO2 (stereo not drawn),100*,-1,0.2,0,20,76*
CCOC(=O)C1=C(N)N2C(=O)C(C)SC2=C(C(=O)OCC)C1c1ccccc1 (stereo not drawn),.,2,.,.,-8,.
CCc1nc(NCC2CCCO2)c(C#N)c2c1COC(C)(C)C2 (stereo not drawn),.,0,.,.,14,.
CCCn1c(N)c(C(=O)CSc2nnnn2-c2ccc(O)cc2)c(=O)n(C)c1=O,-41,-7,0.9,1.4,30,10
CN(C)S(=O)(=O)Nc1ccc2c(c1)Cc1ccccc1-2,94*,15,0.6,0.1,11,43
COc1ccc(S(=O)(=O)Nc2ccc(N(C)C(C)=O)cc2)cc1,83*,2,0.1,0.2,24,93*
CC(=O)C1=C(O)C(=O)N(c2nccs2)C1c1ccc(Br)cc1 (stereo not drawn),57*,-10,0.9,0.4,-4,15
CCCCC(=O)Nc1ccc(Br)cn1,12,5,0.4,0.9,4,57*
Cc1ccc(NCc2nnc(SCC(N)=O)n2CCc2ccccc2)cc1,-14,-7,1,1.1,1,2
CC(=O)Nc1ccc2c(c1)N(C(=O)CN(C)C)c1ccccc1CC2,14,-4,1,0.9,23,-4
CC(=O)N1C=CN(C(C)=O)C(c2cn(C)c3ccccc23)C1c1cn(C)c2ccccc12 (stereo not drawn),-12,-4,0.9,1.1,34*,13
CCOc1ccc(-c2nc(C#N)c(NCC3CCCO3)o2)cc1 (stereo not drawn),7,0,1,0.9,14,-2
CN(C)c1ccc(C(=S)NCc2ccco2)cc1,37,4,0.1,0.6,-3,88*
NC(=O)c1nsc(C(=O)N(CC(=O)NCc2ccc3c(c2)OCO3)C2CCCC2)c1N,-8,-2,0.6,1.1,12,42
O=C(NCCN1CCCCCC1)C1CC(=O)N(CCc2ccccc2)C1 (stereo not drawn),4,-10,0.8,1,-2,24
CCc1cc(/C(Cc2cscn2)=N\O)c(O)cc1O,39,1,0.7,0.6,3,31
SMILES,CYP2C9 inh,PostGolgi yeast,CYP2C19 activ,CYP2C9 activ,PostGolgi ctrl,CYP2C19 inh
Cc1ccccc1-n1c(Cn2c(=O)sc3ccccc32)nnc1SCC(=O)Nc1nccs1,.,4,.,.,5,.
CS(=O)(=O)N1CCC(C(=O)Nc2cccc(C(F)(F)F)c2)CC1,-13,-6,1,1.1,-3,5
CCn1ncc([N+](=O)[O-])c1C(=O)N1CCCC1,-13,-3,1.2,1.1,1,-22
FC(F)(F)c1cc(-c2ccco2)nc(NCc2cccnc2)n1,66*,3,0.2,0.3,3,85*
COc1cccc(CN(CC(=O)NC2CCCC2)C(=O)CCC(=O)Nc2cc(C)on2)c1,78*,0,0.5,0.2,-1,51*
CCn1c(=O)cc(N2CCCCC2)[nH]c1=O,-20,0,1.1,1.2,5,-9
O=C(NCc1cccs1)c1csc2c1CCCCC2,-150,-3,0.7,2.5*,10,31
O=C(NCc1cccnc1)c1cccc(C(F)(F)F)c1,22,-8,0.1,0.8,-3,89*
CCOC(=O)c1c(NC(=O)CSc2nc3cccnc3n2C)sc(C(C)=O)c1C,69*,-2,0.7,0.3,37*,27
Cn1cccc1C(=O)NC(=O)COC(=O)c1ccccc1Sc1ccccc1C#N,-39,10,0.9,1.4,2,11
CS(=O)(=O)N(CC(O)CON=C1c2ccccc2-c2ccccc21)c1ccc(F)cc1 (stereo not drawn),-12,0,0.8,1.1,1,16
NC(=O)CN1C(=O)C2C3C=CC(C3)C2C1=O (stereo not drawn),-6,-5,1.1,1.1,8,-8
COc1cccc(OC)c1OCCCCN1CCCC1,-10,8,1,1.1,-4,1
CCNC(=O)N1c2ccc(OC)cc2C(C)=CC1(C)C,36,5,0.6,0.6,4,42
Cc1cccc(N(C(=O)CCC(=O)Nc2cc(C)on2)C(C(=O)NC2CCCC2)c2ccncc2)c1 (stereo not drawn),84*,-10,0.2,0.2,-1,81*
O=C(O)CCCc1nc2ccccc2s1,4,2,0.4,1,5,55*
Cc1c(C(=O)O)[nH]c2c1C(=O)CC(c1ccccc1)C2 (stereo not drawn),-8,-4,1.2,1.1,-1,-16
O=C(CSc1ncnc2c1oc1ccccc12)NCc1ccc(F)cc1,72*,-15,0.3,0.3,13,65*
O=C(Nc1cccc([N+](=O)[O-])c1)C12CC3CC(C1)CC(n1cnc([N+](=O)[O-])n1)(C3)C2,7,0,0.9,0.9,19,14
Cc1cc(C)n(-c2ccc(C(=O)OCC(=O)c3ccc(Br)s3)cc2)n1,90*,-5,0.2,0.1,20,77*
CCCOc1ccc(C(=O)NCc2ccco2)cc1,20,2,0.8,0.8,-1,24
Cc1cc(C)c[n+](-c2nc3ccccc3nc2C(=C=[N-])C#N)c1,10,-1,1,0.9,2,-3
